About 2,000 (36%) of roughly 5,500 compounds were called active. Roughly 18% stayed inconclusive and do not appear here. Cut-off read from the data, not from the text of the source: active = normalized growth mostly below about 0.91 (no sharp cut-off); inconclusive = no clear call, values can overlap the other calls; inactive = mostly above about 0.92. The list shows a part of the results.
Test: chemical genetic growth profiling, strain panel (AID 1159580);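 note: tested at 20 µM; growth read once vehicle control cultures reached saturation at 30 °C; 1 = growth at the plate median or of vehicle wells; lower values mean less growth of the strain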
Conditions: growth OD
[1] = S. cerevisiae deletion strains, locus YDL101C, strain DUN1, hits give low values
[2] = S. cerevisiae deletion strains, locus YHR030C, strain SLT2, hits give low values

Measured: normalized growth

CCCCCc1ccc(S(=O)(=O)Nc2ncc(C)cc2Br)cc1
inactive: S. cerevisiae deletion strains, locus YAR019C, strain CDC15, hits give low values 0.955 | S. cerevisiae deletion strains, locus YBL105C, strain PKC1, hits give low values 0.953 | S. cerevisiae deletion strains, locus YBR135W, strain CKS1, hits give low values 0.942 | S. cerevisiae deletion strains, locus YBR136W, strain MEC1, hits give low values 0.952 | S. cerevisiae deletion strains, locus YBR160W, strain CDC28, hits give low values 0.947 | S. cerevisiae deletion strains, locus YDL017W, strain CDC7, hits give low values 0.953 | S. cerevisiae deletion strains, locus YDL028C, strain MPS1, hits give low values 0.953 | [1] 0.962 | S. cerevisiae deletion strains, locus YDL108W, strain KIN28, hits give low values 0.951 | S. cerevisiae deletion strains, locus YDL132W, strain cdc53, hits give low values 0.962 | S. cerevisiae deletion strains, locus YDL214C, strain PRR2, hits give low values 0.832 | S. cerevisiae deletion strains, locus YDR052C, strain DBF4, hits give low values 0.962 | S. cerevisiae deletion strains, locus YDR054C, strain cdc34, hits give low values 0.945 | S. cerevisiae deletion strains, locus YDR226W, strain ADK1, hits give low values 0.959 | S. cerevisiae deletion strains, locus YDR477W, strain SNF1, hits give low values 0.873 | S. cerevisiae deletion strains, locus YER123W, strain YCK3, hits give low values 0.835 | S. cerevisiae deletion strains, locus YER133W, strain GLC7, hits give low values 0.884 | S. cerevisiae deletion strains, locus YFL009W, strain cdc4, hits give low values 0.957 | S. cerevisiae deletion strains, locus YFL029C, strain CAK1, hits give low values 0.949 | S. cerevisiae deletion strains, locus YFR003C, strain YPI1, hits give low values 0.959 | S. cerevisiae deletion strains, locus YFR019W, strain FAB1, hits give low values 0.939 | S. cerevisiae deletion strains, locus YFR028C, strain CDC14, hits give low values 0.95 | S. cerevisiae deletion strains, locus YGR040W, strain KSS1, hits give low values 0.865 | S. cerevisiae deletion strains, locus YGR052W, strain FMP48, hits give low values 0.847 | S. cerevisiae deletion strains, locus YGR092W, strain DBF2, hits give low values 0.769 | S. cerevisiae deletion strains, locus YHR079C, strain IRE1, hits give low values 0.835 | S. cerevisiae deletion strains, locus YHR082C, strain KSP1, hits give low values 0.857 | S. cerevisiae deletion strains, locus YHR205W, strain SCH9, hits give low values 0.702 | S. cerevisiae deletion strains, locus YIL147C, strain SLN1, hits give low values 0.96 | S. cerevisiae deletion strains, locus YJL095W, strain BCK1, hits give low values 0.789 | S. cerevisiae deletion strains, locus YJL128C, strain PBS2, hits give low values 0.852 | S. cerevisiae deletion strains, locus YJL157C, strain FAR1, hits give low values 0.863 | S. cerevisiae deletion strains, locus YJR016C, strain ILV3, hits give low values 0.96 | S. cerevisiae deletion strains, locus YJR066W, strain TOR1 (second series), hits give low values 0.856 | S. cerevisiae deletion strains, locus YJR066W, strain TOR1, hits give low values 0.906 | S. cerevisiae deletion strains, locus YKL067W, strain YNK1, hits give low values 0.853 | S. cerevisiae deletion strains, locus YKL101W, strain HSL1, hits give low values 0.78 | S. cerevisiae deletion strains, locus YKL193C, strain SDS22, hits give low values 0.964 | S. cerevisiae deletion strains, locus YKL203C, strain TOR2, hits give low values 0.936 | S. cerevisiae deletion strains, locus YLR133W, strain CKI1, hits give low values 0.845 | S. cerevisiae deletion strains, locus YLR403W, strain SFP1, hits give low values 0.779 | S. cerevisiae deletion strains, locus YML070W, strain DAK1, hits give low values 0.78 | S. cerevisiae deletion strains, locus YMR001C, strain CDC5, hits give low values 0.955 | S. cerevisiae deletion strains, locus YMR205C, strain PFK2 (second series), hits give low values 0.836 | S. cerevisiae deletion strains, locus YMR277W, strain FCP1, hits give low values 0.956 | S. cerevisiae deletion strains, locus YNL006W, strain LST8, hits give low values 0.968 | S. cerevisiae deletion strains, locus YNL020C, strain ARK1, hits give low values 0.796 | S. cerevisiae deletion strains, locus YNL161W, strain CBK1, hits give low values 0.961 | S. cerevisiae deletion strains, locus YNL183C, strain NPR1, hits give low values 0.806 | S. cerevisiae deletion strains, locus YNL207W, strain RIO2, hits give low values 0.968 | S. cerevisiae deletion strains, locus YNL222W, strain SSU72, hits give low values 0.951 | S. cerevisiae deletion strains, locus YNL307C, strain MCK1 (second series), hits give low values 0.811 | S. cerevisiae deletion strains, locus YOL078W, strain AVO1, hits give low values 0.95 | S. cerevisiae deletion strains, locus YOL136C, strain PFK27, hits give low values 0.818 | S. cerevisiae deletion strains, locus YOR061W, strain CKA2, hits give low values 0.815 | S. cerevisiae deletion strains, locus YOR119C, strain RIO1, hits give low values 0.893 | S. cerevisiae deletion strains, locus YOR231W, strain MKK1, hits give low values 0.783 | S. cerevisiae deletion strains, locus YOR329C, strain SCD5, hits give low values 0.957 | S. cerevisiae deletion strains, locus YPL031C, strain PHO85, hits give low values 0.882 | S. cerevisiae deletion strains, locus YPL153C, strain RAD53, hits give low values 0.829 | S. cerevisiae deletion strains, locus YPL204W, strain HRR25, hits give low values 0.843 | S. cerevisiae deletion strains, locus YPL209C, strain IPL1, hits give low values 0.955 | S. cerevisiae deletion strains, locus YPR025C, strain CCL1, hits give low values 0.955 | S. cerevisiae deletion strains, locus YPR106W, strain ISR1, hits give low values 0.921 | S. cerevisiae deletion strains, locus YPR111W, strain DBF20, hits give low values 0.903 | S. cerevisiae deletion strains, strain NNK1, hits give low values 0.923 | S. cerevisiae deletion strains, strain TSCII, hits give low values 0.955
active: [2] 0.568 | S. cerevisiae deletion strains, locus YKL048C, strain ELM1, hits give low values 0.793 | S. cerevisiae deletion strains, locus YLR113W, strain HOG1, hits give low values 0.674 | S. cerevisiae deletion strains, locus YPL256C, strain CLN2, hits give low values 0.792

CCCCCc1ccc(S(=O)(=O)Nc2cccnc2Oc2ccc(Cl)cc2)cc1
inactive: S. cerevisiae deletion strains, locus YAL013W, strain DEP1, hits give low values 0.988 | S. cerevisiae deletion strains, locus YBR229C, strain ROT2, hits give low values 1 | [1] 0.992 | S. cerevisiae deletion strains, locus YDL134C, strain PPH21, hits give low values 0.994 | S. cerevisiae deletion strains, locus YDR150W, strain NUM1, hits give low values 1 | S. cerevisiae deletion strains, locus YEL061C, strain CIN8, hits give low values 1 | S. cerevisiae deletion strains, locus YGR078C, strain PAC10, hits give low values 1 | [2] 0.965 | S. cerevisiae deletion strains, locus YHR087W, strain rtc3, hits give low values 0.987 | S. cerevisiae deletion strains, locus YJL187C, strain SWE1, hits give low values 0.998 | S. cerevisiae deletion strains, locus YJR043C, strain POL32, hits give low values 0.988 | S. cerevisiae deletion strains, locus YJR075W, strain HOC1, hits give low values 0.964 | S. cerevisiae deletion strains, locus YLR039C, strain RIC1, hits give low values 0.951 | S. cerevisiae deletion strains, locus YLR058C, strain SHM2 (second series), hits give low values 0.994 | S. cerevisiae deletion strains, locus YLR085C, strain ARP6, hits give low values 1 | S. cerevisiae deletion strains, locus YLR262C, strain YPT6, hits give low values 0.951 | S. cerevisiae deletion strains, locus YML094W, strain GIM5, hits give low values 0.998 | S. cerevisiae deletion strains, locus YMR219W, strain ESC1, hits give low values 0.996 | S. cerevisiae deletion strains, locus YMR263W, strain SAP30, hits give low values 0.997 | S. cerevisiae deletion strains, locus YMR307W, strain GAS1, hits give low values 0.992 | S. cerevisiae deletion strains, locus YNL128W, strain TEP1, hits give low values 1.01 | S. cerevisiae deletion strains, locus YNL153C, strain GIM3, hits give low values 1 | S. cerevisiae deletion strains, locus YNL298W, strain CLA4 (second series), hits give low values 1.01 | S. cerevisiae deletion strains, locus YNL322C, strain KRE1, hits give low values 0.995 | S. cerevisiae deletion strains, locus YNR030W, strain Alg12, hits give low values 0.984 | S. cerevisiae deletion strains, locus YOL006C, strain TOP1, hits give low values 0.986 | S. cerevisiae deletion strains, locus YPL055C, strain LGE1, hits give low values 0.989 | S. cerevisiae deletion strains, locus YPL241C, strain CIN2, hits give low values 1.08 | S. cerevisiae deletion strains, locus YPR135W, strain CTF4, hits give low values 1.02 | S. cerevisiae strains, strain wild type, hits give low values 1
